From PubChem
NLRP3 yeast inh – blocks the NALP3 inflammasome reconstituted in yeast; Yeast reconstituted NLRP3/ASC/caspase-1, beta-gal luminescence, 24 h; inhibition, % at 10 µM; hit rate 0.39% among 330,000; AID 2825;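 active = inhibition of 50% or more; inactive = inhibition below 50%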;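 note: plate controls were induced DMSO wells for no effect and uninduced yeast grown without galactose for full effect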
tim10-1 inh – growth inhibitors of tim10-1 mutant yeast | S. cerevisiae tim10-1 ts strain growth, BacTiter-Glo, 24 h | inhibition, % at 20 µM | hit rate 2.2% among 330,000;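 active = inhibition of at least 40%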;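 note: mutant grown at 25 °C; 0% = DMSO wells with yeast and 100% = wells holding no yeast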
tim23-1 inh – tim23-1 yeast growth inhibition; inhibition, % at 20 µM; S. cerevisiae tim23-1 growth, BacTiter-Glo luminescence, 24 h; hit rate 1.3% among 330,000;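 active = growth inhibition of the mutant yeast at or above 50%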;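 note: temperature-sensitive mutant grown at 25 °C; plate controls were DMSO-treated mutant yeast for no effect and medium wells lacking yeast for full effect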
NALP1 inh – blocks the NALP1 inflammasome reconstituted in yeast. S. cerevisiae NALP1/ASC/caspase-1 growth, X-gal OD620, 72 h. inhibition, % at 10 µM. hit rate 0.61% among 280,000. AID 2071; in the data active = inhibition mostly above about 24%, no sharp cut-off; inactive = mostly below about 32%
TIM10 inh – inhibits growth of TIM10 yeast strain; S. cerevisiae TIM10 strain growth, BacTiter-Glo luminescence, 24 h; inhibition, % at 10 µM; hit rate 1.4% among 330,000;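 active = inhibition of 40% or more at the single tested concentration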;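 note: wild-type TIM10 isogenic control strain grown at permissive 25 °C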
tim10-1 confirm – confirmation of tim10-1 mutant yeast growth inhibitors; shares compounds with tim10-1 inh; S. cerevisiae tim10-1 ts strain growth, BacTiter-Glo, 24 h; inhibition, % at 20 µM; hit rate 56% among 7,400; AID 463213;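 active = inhibition of yeast growth at or above a set limit in either of two repeat tests at 20 µM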;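 note: tim10-1 mutant grown at permissive 25 °C to find synthetic lethal compounds; 0% = DMSO yeast wells and 100% = medium wells without yeast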
TIM10 conf – confirmation of TIM10 yeast growth inhibitors | shares compounds with TIM10 inh | S. cerevisiae tim10 strain growth, BacTiter-Glo luminescence, 24 h | inhibition, % at 10 µM | hit rate 63% among 4,600 | AID 463215;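 active = inhibition of yeast growth at or above a set limit in either of two replicates at 10 µM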;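 note: this counterscreen used the strain with wild-type TIM10; 0% = yeast with DMSO and 100% = medium wells lacking yeast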
tim23-1 confirm – tim23-1 yeast growth inhibition, confirmed; inhibition, % at 20 µM; S. cerevisiae tim23-1 growth, BacTiter-Glo luminescence, 24 h; AID 463218; shares compounds with tim23-1 inh; hit rate 83% among 4,400;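 active = inhibition above about 39% in either of two replicate wells at 20 µM, limit read from the data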;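 note: temperature-sensitive tim23-1 mutant grown at 25 °C; 0% = DMSO wells with yeast and 100% = medium wells without yeast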
Numbers without * were called inactive; . = no result shown. Compounds with a hit are over-represented: about 4.1% of the library has one in this group of screens.

SMILES	NLRP3 yeast inh	tim10-1 inh	tim23-1 inh	NALP1 inh	TIM10 inh	tim10-1 confirm	TIM10 conf	tim23-1 confirm
CC1N(C(=O)N2CCOCC2)CCN1S(=O)(=O)c1cccc(C(F)(F)F)c1 (stereo unspecified)	1	-3	1	-2	9	.	.	.
Cc1ccc(S(=O)(=O)N(CC(O)CN2CCOCC2)c2cccc([N+](=O)[O-])c2)cc1 (stereo unspecified)	9	0	-11	3	11	.	.	.
Cc1nnc(C)n1/N=C/c1cc(Br)cc(Br)c1O	15	56*	63*	20	63*	32*	0	85*
Cc1ccc(Nc2ccc([N+](=O)[O-])nc2[N+](=O)[O-])cc1	18	42*	53*	40	42*	27	25	43*
O=C1CC(=Nc2ccccc2)NN1c1ccccc1	10	55*	59*	2	49*	45*	44*	76*
O=S(=O)(/N=C(\Sc1ccc(Cl)cc1)c1ccccc1)c1ccccc1	4	45*	55*	-6	34	40*	.	81*
CS(=O)(=O)N(CC(=O)NCCSCc1cccc(Cl)c1)c1ccccc1F	9	23	7	2	-1	.	.	.
Cn1ccsc1=NC(=O)c1ccc([N+](=O)[O-])o1	28	50*	57*	7	-82	24	.	58*
NS(=O)(=O)c1cccc(NC(=O)CCCC2CCCCC2)c1	9	-3	7	3	11	.	.	.
CCOc1ccc(C(C)=O)cc1N1C(=O)C2C3C=CC(C3)C2C1=O (stereo unspecified)	8	20	17	4	-4	.	.	.
CC(Nc1nc(-c2ccccc2)nc2ccccc12)c1ccccc1 (stereo unspecified)	19	44*	58*	12	29	-27	.	33
CCOc1cccc(NC(=O)/C(C#N)=C/c2cccnc2)c1	0	52*	79*	.	42*	55*	56*	77*
CCC(CC)c1nnc(NC(=O)C2COc3ccccc3O2)s1 (stereo unspecified)	13	47*	50*	-2	37	46*	.	53*
Oc1ccc(N=Nc2n[nH]c(-c3ccccc3)n2)cc1	21	-12	-11	17	-3	.	.	.
Cc1ccc(COc2ccccc2C(=S)N2CCCC2)cc1	18	40*	27	9	42*	24	23	.
N=c1sc2ccccc2n1-c1ccccc1	9	12	1	9	-9	.	.	.
COc1ccccc1C/C(N)=N/OC(=O)COc1cccc(C)c1C	-2	63*	70*	6	53*	68*	46*	62*
O=C(CSc1ccc(Cl)cc1)N/N=C/c1ccc([N+](=O)[O-])o1	8	62*	55*	-9	33	37*	.	57*
O=C(NCCSCc1ccco1)Nc1cc(Cl)cc(Cl)c1	15	46*	54*	.	34	35*	.	56*
Cc1ccc(-c2cc(-c3ccccc3C)[nH]n2)c(O)c1	21	48*	74*	-20	49*	58*	57*	54*
O=C(CCCn1ncn2c(cc3occc32)c1=O)NCc1cccc(Cl)c1	18	13	9	16	6	.	.	.
Cc1ccc(-c2cc3nc(C)cc(NCc4ccco4)n3n2)cc1	22	41*	58*	-5	29	38*	.	55*
O=C(NC(=S)NC1CCCCC1)c1ccc(F)cc1	18	42*	69*	16	34	32*	.	56*
COCCCNCCCOc1ccc(Cl)cc1C(C)(C)C	33	10	6	-16	14	.	.	.
CCNC(=S)N/N=C/c1ccc(-c2ccccc2)o1	14	44*	53*	10	28	33*	.	36
SMILES	NLRP3 yeast inh	tim10-1 inh	tim23-1 inh	NALP1 inh	TIM10 inh	tim10-1 confirm	TIM10 conf	tim23-1 confirm
CC(=O)N1CCN(C(=O)c2cc3ccccc3o2)CC1	-1	-19	1	18	-11	.	.	.
O=C(c1ccccc1)c1coc2c1C(=O)c1ccccc1C2=O	34	81*	66*	8	73*	76*	69*	79*
Cc1ccc(S(=O)(=O)N(CC(=O)Nc2cccnc2)c2ccccc2C)cc1	9	10	17	-19	-12	.	.	.
CCCn1c(=O)c(C(=O)Nc2cccc(C)n2)c(O)c2ccccc21	24	-27	15	11	-7	.	.	.
CCCCOC(=O)CCn1c(=S)oc2ccccc21	22	11	25	14	10	.	.	.
COc1ccc(OCC(=O)c2c[nH]c3ccccc23)cc1	12	-2	14	8	-21	.	.	.
CCCc1cc(C(N)=O)c(NC(=O)c2ccoc2C)s1	15	47*	65*	4	34	34*	.	68*
Cn1c(SCc2ccc(C#N)cc2)nnc1-c1ccccc1	2	-15	11	16	10	.	.	.
COc1ccc(S(=O)(=O)N2CCN(C(=O)COc3ccccc3)CC2)cc1	17	9	17	-3	-2	.	.	.
O=C1N/C(=N/N=C/c2ccccc2)SC1(c1ccccc1)c1ccccc1	6	23	13	8	17	.	.	.
C=C(C(=O)c1ccccc1)C(C)CC(=O)c1ccccc1 (stereo unspecified)	17	44*	55*	38	49*	60*	56*	48*
Nc1ccc2nc(SCC(=O)c3ccccc3)sc2c1	38	20	16	.	15	.	.	.
Nc1c(Cl)nc(-c2ccccc2)nc1Cl	-1	10	19	3	19	.	.	.
O=C(NCc1ccc(Cl)cc1)C(=O)NCC1OCCCN1S(=O)(=O)c1cccs1 (stereo unspecified)	10	-7	4	12	-17	.	.	.
O=C(NC(=S)NC1CCCc2ccccc21)c1ccco1 (stereo unspecified)	-21	51*	52*	7	43*	41*	43*	58*
CC(=O)Nc1cccc(NC(=O)CSc2nc(=O)n(Cc3ccncc3)c3c2CCC3)c1	3	3	-1	.	-9	.	.	.
NC(=NC(=O)c1ccc(OCC(F)(F)F)nc1)c1ccc(Cl)cc1	14	68*	56*	.	18	48*	.	42*
COc1ccc(NC(=S)NCc2ccccc2)c(OC)c1	27	10	-6	2	2	.	.	.
CC1CCCC(NS(=O)(=O)c2ccc3c(c2)OCCO3)C1C (stereo unspecified)	36	57*	52*	27*	34	48*	.	59*
COc1ccc(NC(=O)C(Sc2nnc(-c3ccncc3)n2-c2ccccc2C)c2ccccc2)cc1Cl (stereo unspecified)	1	15	4	4	24	.	.	.
